Test results: the supplement of paper PMC4840960

Each molecule was assayed on E18 rat cortical neuron-glia co-culture (assay: myelination (MBP fiber length per Olig2+ nucleus), % of 1 µM DAPT response (DMSO = 0) (% of DAPT); higher = more myelination, active = 50 or more). Details: 5 µM; treatment time: 8 days (DIV5-DIV13).
Summary of the method: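 Rat cortical co-cultures from E18 tissue were dissociated with papain and plated at 20,000 cells/well on 96-well plates coated with poly-d-lysine/laminin. From DIV5 to DIV13, library compounds were added at 1 or 5 µM in myelination medium. After fixation in 4 % paraformaldehyde, cultures were immunostained for MBP and Olig2 and counterstained with DAPI, and four 10X fields were analysed in each of duplicate wells. The myelination value is the length of continuous straight MBP fibers per Olig2+ nucleus, normalised so that 0.1 % DMSO is 0 and a 1 µM positive control is 100.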

myelination, inactive:
CCCC(=O)Nc1ccc(OCC(O)CNC(C)C)c(C(C)=O)c1 (stereo unspecified) [Acebutolol] -32.5
CC(=O)OCC(=O)NCCCOc1cccc(CN2CCCCC2)c1 [Roxatidine acetate] -14.2
CCOC(=O)[C@H](CCc1ccccc1)N[C@@H](C)C(=O)N1[C@H](C(=O)O)C[C@@H]2CCC[C@@H]21 [Ramipril] -8.93
CN(C)CCOC(C)(c1ccccc1)c1ccccn1 (stereo unspecified) [Doxylamine] -5.08
CCn1cc(C(=O)O)c(=O)c2ccc(C)nc21 [Nalidixic Acid] -7.26
C#C[C@]1(O)CC[C@H]2[C@@H]3CCC4=Cc5oncc5C[C@]4(C)[C@H]3CC[C@@]21C [Danazol] -24.3
